Screening results deposited in PubChem BioAssay by several laboratories.
The list is not random: actives were taken first. Their share in the collection is about 2%.
Beta apoptosis – beta cell apoptosis inhibition; INS-1E cytokine-induced death, ATP luminescence, 48 h; percent of positive-control rescue, neutral wells zero; protection from apoptosis, % (test concentration not listed); 0.8% of 300,000 active; AID 435005;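 active means Every replicate reaches about 75%, or at least half do and their mean reaches it too, limit read from the data; inconclusive means At least half of replicates reach the limit but their mean does not; inactive means Under half of replicates reach the limit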;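 further: higher means more ATP so stronger rescue from cytokine killing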
697 NFkB inh – inhibitors of the PMA/ionomycin-induced NF-kB reporter in 697 B cells. 0.33% of 330,000 active. inhibition, % at 4 µM. 697 B-cell NF-kB luciferase reporter, 16 h; in the data active means inhibition above about 35%
Calb FLC – affects C. albicans growth with fluconazole; C. albicans CaCi-2 (fluconazole-resistant clinical isolate) + fluconazole, Alamar Blue growth, 48 h; growth inhibition, % (concentration not given with the values); 0.57% of 300,000 active; AID 1979;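 active means growth inhibition above about 58% in most replicates, limit read from the data, passing the limit was not always enough; inconclusive means exactly half the replicates above a set limit; inactive means most replicates below a set limit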;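 further: all wells also contain fluconazole at 8 µg/ml as a sub-toxic cotreatment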
Jurkat NFkB inh – inhibitors of the PMA/ionomycin-induced NF-kB reporter in Jurkat cells | inhibition, % at 4 µM | AID 435003 | PMA/ionomycin-induced NF-kB luciferase reporter, luminescence | 0.53% of 330,000 active; in the data active means inhibition above about 50%
Shn3 3UTR inh – Schnurri-3 reporter inhibition in Clone20 osteoblasts | Clone20 osteoblast Shn3 3'UTR firefly luciferase, 24 h | inhibition, % at 12.5 µM | 0.52% of 360,000 active | AID 588674;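 active means mean inhibition of at least 75% with every replicate also reaching 75%; inconclusive means mean inhibition at least 75% but some replicate below; inactive means mean inhibition below 75%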
Hits are given with their value; i = inactive; ? = inconclusive; nt = not tested or not shown.

SMILES	Beta apoptosis	697 NFkB inh	Calb FLC	Jurkat NFkB inh	Shn3 3UTR inh
Cc1ccc(-n2c(O)c(C=Nc3ccccc3-c3n[nH]c(=S)[nH]c3=O)c3ccccc3c2=O)cc1C	nt	i	100.1	i	i
CC1(C)CC(=O)C=C(c2ccc(-c3cnn(Cc4ccccc4)c3)cc2)C1=O	nt	nt	nt	nt	i
C(=C\c1ccccc1)/C=N/Nc1nc(N2CCCCC2)nc(N2CCCCC2)n1	i	i	93	i	i
CN(C)c1ccc(-c2sc(Nc3ccccc3)n[n+]2-c2ccc(F)cc2)cc1	i	i	i	i	i
CC(=O)C[C@H](O)CC(=O)[C@@H]1OC(=O)CCCCCCc2ccccc21	i	i	nt	i	i
Cc1ncc(CO)c(/C=N/NC(=O)c2cc3c(s2)CCCC3)c1O	88	i	i	i	91
COc1ccccc1OC(C)C(=O)Nc1nc(-c2ccc(S(=O)(=O)N3CCOCC3)cc2)cs1 (configuration not stated)	i	i	i	i	i
NC(Cc1ccc(C(F)(F)F)cc1)c1csc(NC(=O)Nc2ccccc2)n1 (configuration not stated)	nt	nt	nt	nt	i
NS(=O)(=O)c1ccc(CCNCc2cc(Br)ccc2OCc2ccccc2F)cc1	i	i	i	i	86
CC(=O)Nc1ccc(NC(=O)CN(c2cccc([N+](=O)[O-])c2)S(C)(=O)=O)cc1	108	i	i	i	i
Nc1cc2c3c(cccc3c1)C(=O)N(CCN1CCCC1)C2=O	75	nt	i	nt	i
C(=N\NC1=Nc2cccc3cccc1c23)/c1ccccn1	nt	nt	94	nt	i
CCNC(=O)C1(C)CCCN(C(=O)c2ccccc2Br)C1 (configuration not stated)	nt	nt	nt	nt	i
CCCC(=O)NC(c1ccccc1OC)c1ccc2cccnc2c1O (configuration not stated)	95	i	101	i	88
COc1ccc(CCNC(=O)CSc2nc(-c3ccco3)cc(C(F)(F)F)n2)cc1OC	i	i	i	i	i
Cc1c(CC(=O)NCC(C)C)c(=O)oc2cc3c(cc12)CCC(C)(C)O3	i	i	i	i	i
COc1ccccc1NC(=O)c1ccc2nc(C)sc2c1	i	i	i	i	i
CN(CC(=O)Nc1ccc(F)cc1)C(=O)c1cc(-c2cccs2)nn1-c1ccccc1	nt	i	nt	i	i
O=c1c2c(nc3c(-c4ccc(Cl)cc4)c[nH]n13)CCCC2	93	i	i	i	i
CCCNC(=O)Nc1nc(C(N)c2ccc(OC)cc2)cs1 (configuration not stated)	nt	nt	nt	nt	i
CC1=C(C(=O)N2CCOCC2)CC(CC(=O)NCCCCc2ccccc2)C(=O)N1CCC1=CCCCC1 (configuration not stated)	nt	nt	nt	nt	i
CC1CCCN(C(=O)c2ccc(S(=O)(=O)N3CCC(c4nc5ccccc5s4)CC3)cc2)C1 (configuration not stated)	i	i	i	i	i
O=C(Cn1cnc2c(nnn2Cc2ccc(F)cc2)c1=O)NC1CCCC1	i	i	100	i	i
O=S(=O)(Nc1cc(Sc2ncn[nH]2)c(O)c2ccccc12)c1ccccc1	nt	i	nt	i	93
CC(=O)[C@@]1(O)CC[C@H]2[C@@H]3CCC4=CC(=O)CC[C@]4(C)[C@H]3CC[C@@]21C	nt	i	nt	i	i
SMILES	Beta apoptosis	697 NFkB inh	Calb FLC	Jurkat NFkB inh	Shn3 3UTR inh
CCN(CC)CC(C)(C)C(=O)/C=C/c1ccc(/C=C/C(=O)C(C)(C)CN(CC)CC)cc1	nt	nt	nt	nt	98
CCCCc1ccc(-c2nc(-c3ccncc3)no2)cc1	i	i	i	i	i
C=C1C(=O)[C@]23C[C@H]1CCC2[C@@]1(C)C(C[C@@H]3O)[C@](C)(C(=O)OC)CC[C@@H]1OC(C)=O (some centres not stated)	nt	nt	nt	nt	98
Cc1ccc([C@@H]2C[C@H]3[C@@H](CN2S(=O)(=O)c2ccc(Cl)cc2)C(=O)C[C@@H](c2ccc(C)cc2)N3S(=O)(=O)c2ccc(Cl)cc2)cc1	nt	nt	nt	nt	i
N#CC1=C(c2ccccc2)/C(=C/c2ccccc2)OC1=O	i	i	?	i	95
CC(=O)Oc1ccc(N(C(C)=O)S(=O)(=O)c2cccs2)c2ccccc12	92.7	i	i	i	i
COc1ccc(C)cc1Nc1n[n+](-c2ccccc2)c(-c2ccc(OC)c(OC)c2OC)s1	96	i	92	i	i
CCC(CC)=NNc1cccc([N+](=O)[O-])c1	i	i	i	i	i
CCOc1ccc(CCNC(=O)CN2C(=O)NC3(CCCCC3)C2=O)cc1OCC	nt	i	i	i	i
O=C(COc1ccc(Cl)cc1Br)Nc1ccncc1	i	i	i	i	i
COc1ccc(/C=C/C(=O)O)cc1COc1cccc(C)c1	i	i	i	i	i
